From PubChem BioAssay AID602270 (The Scripps Research Institute Molecular Screening Center, 2012) come the findings set out here.

Some of the results follow. Unmarked numbers belong to inactive results. The source made the active and inactive calls. No stated cut-off is given here; in the data, active means activation above about 4%; inactive means the rest.

The subject of the assay is Methionine sulfoxide reductase A (Bos taurus). Put plainly: methionine sulfoxide reductase A activation – biochemical, absorbance, bovine, HTS, confirmation (AID 602270).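 Further: enzyme coupled to thioredoxin and thioredoxin reductase with NADPH; 0% = vehicle wells and 100% = reference activator wells.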 Particulars: purified bovine MsrA, absorbance read-out; at 10.6 µM; stronger effect = higher value.
As for `CC(C)(C)C(=O)CCN1C(=O)C2(OCCO2)c2ccccc21`, the activation was -4.67%.

`Cc1ccc(COC(=O)CN2C(=O)NC3(CCCC3)C2=O)cc1`: the activation was -1.66%.

As to `CC1=NNC(=O)C1CCC(=O)N/N=C(\C)c1ccc(Cl)cc1` (centres undefined), the activation is -3.34%.

For the molecule `O=C(O)c1ccccc1-c1ccccc1C(=O)Nc1cccc2ccccc12`, the activation was -1.68%.

In the case of `COc1ccc([C@H]2CC(=O)C=C(/C=C/c3ccccc3)C2)cc1`, the activation is -2.68%.

Take `CCCCNC(=O)OC(C)CNC(=O)OC` (centres undefined): the activation is -2.15%.

Turning to `Cc1ccc(S(=O)(=O)n2nc(OC(=O)C(C)(C)C)cc2N)cc1`, the activation was -1.8%.

For the molecule `CCCN(CC(=O)Nc1ccccc1C)C(=O)c1ccc2[nH]c3c(c2c1)CC(C)CC3` (centres undefined), the activation is 2.07%.

In the case of `O=C(NCc1ccccc1)C1c2ccccc2OCC(=O)N1C1CC1` (centres undefined), the activation was 1.81%.

`CSCCC1NC(=O)N(CC(=O)Nc2cccc(S(=O)(=O)N3CCCCCC3)c2)C1=O` (centres undefined): the activation was -0.9%.

On to `Cc1ccc(C)c(NC(=O)CSc2nnc(Cc3cccn3C)n2-c2ccc(F)cc2)c1`, for which the activation is 2.75%.

As to `CCc1ccc(NC(=O)CSc2nnc(-c3cnccn3)n2Cc2ccco2)cc1`, the activation was -1.98%.

As to `O=C1C(Sc2cccc(F)c2)=C[C@@]2(O)CC[C@@H](O)[C@]1(Sc1cccc(F)c1)[C@H]2O`, the activation is -4.14%.

`CN1c2ccc(C=O)c3c(C=O)ccc(c23)N(C)C1(C)C`: the activation is -1.46%.

As to `CCOc1ccccc1OCCCNCc1ccccc1`, the activation is -4.03%.

With `C=CCn1c(SCC(=O)c2c(N)n(C)c(=O)n(C)c2=O)nc2sc(CC)cc2c1=O`, the activation is -2.75%.

Turning to `COc1cc(NC(=O)COC(=O)c2ccc([N+](=O)[O-])s2)cc(OC)c1OC`, the activation was 4.75% (active).

With `Cc1noc(NS(=O)(=O)c2ccc(NC(=O)C34CCC(CC3)C4)cc2)c1C`, the activation was -0.66%.

As for `CCN(CC(=O)Nc1ccccc1OC)C(=O)CC1CC2CCC1C2` (centres undefined), the activation is 0.76%.

For `O=C(NC1=CC(=O)c2ccccc2C1=O)c1ccccc1`, the activation is 14.4% (active).

`COc1cc(OC)c(C(=O)NCc2ccc3c(c2)OCO3)cc1OC`: the activation is 2.87%.

For the molecule `CCN(CC)CCCC(C)n1c2nc(=O)[nH]c(=O)c-2nc2cc(Cl)ccc21` (centres undefined), the activation is 8.41% (active).

On to `O=C(O)Cc1ccc(NC(=O)C2CCCCC2C(=O)O)cc1` (centres undefined), for which the activation was -1.24%.

As to `COc1ccc(Cl)cc1NS(=O)(=O)c1cccc(C(=O)NCC2CCCO2)c1` (centres undefined), the activation was 2.13%.
